# A selection: hits, their analogues and other compounds. The true share with any hit is near 10%.
# RORgamma inh = ROR gamma (mouse) transcription inhibition. P51450. Drosophila S2 Gal4-RORgamma UAS-luciferase reporter, 20 h. Potency, µM (doses to about 53.6 µM), inactives show at the highest dose activity change, negative = inhibition, most hits filed as inhibitors. 310,000 tested, 5.4% active. AID 2551; note: % is set by controls: 0 for no effect and ±100 for the full control effect; nearly all actives have a fitted effect of over 60% in size
# Target sequence (P51450 whole entry, looked up, the tested form may be a part): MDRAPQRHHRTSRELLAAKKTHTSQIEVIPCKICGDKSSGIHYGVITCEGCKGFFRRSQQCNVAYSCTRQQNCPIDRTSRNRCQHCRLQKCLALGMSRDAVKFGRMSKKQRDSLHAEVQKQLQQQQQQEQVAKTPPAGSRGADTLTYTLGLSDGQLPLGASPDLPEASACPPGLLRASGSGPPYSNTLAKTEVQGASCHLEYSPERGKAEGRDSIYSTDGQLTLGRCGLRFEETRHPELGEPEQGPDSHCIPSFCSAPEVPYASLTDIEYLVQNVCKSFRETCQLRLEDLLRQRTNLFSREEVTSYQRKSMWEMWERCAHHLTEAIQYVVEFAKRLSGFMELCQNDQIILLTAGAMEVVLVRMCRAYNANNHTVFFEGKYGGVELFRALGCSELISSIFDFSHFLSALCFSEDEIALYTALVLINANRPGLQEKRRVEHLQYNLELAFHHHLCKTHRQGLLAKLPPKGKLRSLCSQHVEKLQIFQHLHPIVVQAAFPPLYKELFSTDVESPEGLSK
#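 Drosophila Schneider cells stably carrying a metallothionein-driven Gal4 DBD–ROR gamma fusion and a UAS-Photinus luciferase reporter were exposed to compound for 1 hr, then induced with copper sulfate (700 uM final) for 20 hr at ambient temperature before luminescence reading.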
# SW480 rerep = induces DNA re-replication in SW480 colon adenocarcinoma cells. SW480 DNA re-replication, Hoechst DNA content imaging, 48 h. Potency, µM (highest dose often 46.1 µM), without a hit: top-dose re-replication activation, most hits filed as activators. 340,000 tested, 1.8% active. AID 624297; note: % of control where 0% means no effect; nearly all actives have a fitted effect of over 55% in size
#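 Cells (250 per well) received 23 nL compound or DMSO by pin tool and were kept 48 hr at 37 C, 5% CO2. Nuclei were then stained with Hoechst for 40 min and scanned for DNA content.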
# Gal4-VP16 FLuc = counter-screen for ROR gamma inhibitors: Gal4-VP16 reporter | Drosophila S2 Gal4-VP16 UAS-luciferase, luminescence, 20 h | Potency, µM (highest dose often 53.6 µM), inactives show at the top dose activity, negative = inhibition, usual class: inhibitors | 310,000 tested, 3.5% active;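 note: Gal4-VP16 expression switched on by copper sulfate through the metallothionein promoter; % is set by controls: 0 for no effect and ±100 for the full control effect; nearly all actives have a fitted effect of over 50% in size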
# KB-3-1 cytotox = kills parental KB-3-1 adenocarcinoma cells; Potency, µM (titrated, usually from 46.1 µM), hits mostly cytotoxic; 400,000 tested, 1.4% active; KB-3-1 viability, CellTiter-Glo ATP luminescence, 72 h; note: % is set by controls: 0 for no effect and ±100 for the full control effect; nearly all actives have a fitted effect of over 60% in size
#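 Parental KB-3-1 adenocarcinoma cells in phenol-red-free DMEM with 10% FBS were pin-treated with compounds at several concentrations, incubated 72 h at 37 °C, and viability read by CellTiter-Glo luminescence; concentration-effect curves were fitted after normalization.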
# KB-V1 MDR tox = kills drug-selected multidrug resistant KB-V1 cells | Potency, µM (highest dose often 46.1 µM), actives largely listed as cytotoxic | KB-V1 MDR cells viability, CellTiter-Glo, 72 h | AID 1347076 | 400,000 tested, 3.4% active; note: % is set by controls: 0 for no effect and ±100 for the full control effect; nearly all actives have a fitted effect of over 60% in size
#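 Potencies derive from concentration-effect curves fitted to normalized luminescence (CellTiter-Glo) of KB-V1 cells treated for 72 h at 37 degrees C in phenol-red-free DMEM containing 10% FBS.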
# MCF10A rereplic = DNA re-replication induction in MCF 10a cells. MCF 10A DNA re-replication, Hoechst nuclear intensity, 48 h. Potency, µM (doses to about 46.1 µM), inactives show top-dose activity, positive = re-replication, actives largely listed as activators. 350,000 tested, 2.9% active. AID 624296; note: % of control where 0% means no effect; nearly all actives have a fitted effect of over 50% in size
# Numbers without * were called inactive; i = inactive; ? = inconclusive; nt = no result given; [ ] = another dose, or the depositor's remark. Calls come from the whole dose curve; as a rule, active = well fitted curve in the direction sought with a large enough effect; inconclusive = small, poorly fitted or top-dose-only effect, or another doubt; inactive = no such curve, though single readings can be large; an effect the other way counts as inactive or inconclusive. Potency is the fitted concentration of half-maximal effect.
SMILES,RORgamma inh,SW480 rerep,Gal4-VP16 FLuc,KB-3-1 cytotox,KB-V1 MDR tox,MCF10A rereplic
COc1ccc(N2CCN(C(=O)Cc3nn(C)c(=O)c4ccccc34)CC2)cc1,15%,-9%,-22%,i,15µM*,-12%
Cc1cc(-c2ccccc2)nc(Nc2nc3c(C)cccc3c(=O)[nH]2)n1,nt,-1%,nt,i,i,9.2µM*
CCc1ccc(NC(=O)CSC2=Nc3ccccc3C3=NC(CCC(=O)NCc4cccs4)C(=O)N23)cc1 (stereo not given),nt,nt,nt,i,i,nt
Cc1ccc(-c2cc3c(N=O)c4ccccc4c-3n[nH]2)cc1,10µM*,-3%,?,i,i,-10%
COc1ccc(C(N)c2csc(Nc3ccc(S(C)(=O)=O)cc3)n2)cc1 (stereo not given),nt,nt,nt,i,i,nt
O=C(CSCc1ccccc1)N/N=C/c1cc2c(cc1Br)OCO2,?,nt,11µM*,i,?,14%
Cc1nc2ccccc2c2oc(C(=O)N3CCN(C(=O)c4ccco4)CC3)cc12,-100%,-3%,?,i,?,15%
O=C(NC1CCCC1)C(C1CC1)n1c(-c2ccccn2)nc2ccccc21 (stereo not given),nt,nt,nt,i,i,nt
COCCc1nn2c(=O)cc(COC(=O)c3ccc4c(c3)OCO4)nc2s1,nt,nt,nt,i,i,nt
COC(=O)C1=C(C)N(Cc2ccccc2)C(=NCc2cccc(C(F)(F)F)c2)N[C@H]1c1cccc(F)c1,?,?,?,?,?,12µM*
Cc1ccc(NC(=O)c2cc3c([nH]c2=O)CC(c2ccccc2)CC3=O)cc1 (stereo not given),nt,nt,nt,?,i,nt
CCOC(=O)c1cccc(NC(=O)CCC(=O)N2CC(C)Oc3ccc(C)cc32)c1 (stereo not given),nt,nt,nt,i,i,nt
Cc1ccccc1NC(=O)CSc1nc(-c2ccccc2)cn1-c1ccccc1F,nt,nt,nt,i,i,nt
COc1ccc(S(=O)(=O)/N=C2/NC(=O)/C(=C/c3ccco3)S2)cc1,-11%,10%,-9%,i,i,-1%
C/C=C1\C(=O)C[C@H]2[C@@H]3CCC4=CC(=O)CC[C@]4(C)[C@H]3CC[C@]12C,-7%,nt,3%,nt,nt,nt
COCCN(CC1CCCN(C2Cc3ccccc3C2)C1)C(=O)c1ccc(C(C)=O)cc1 (stereo not given),10%,0.32µM*,-13%,i,i,?
COc1ccc(-c2cc(C(F)(F)F)nc(NCc3ccco3)n2)cc1OC,2%,4%,-3%,i,2.3µM*,13%
O=C1N=C(O)CN1/N=C\c1ccc(-c2ccc([N+](=O)[O-])cc2)o1,-15%,nt,-19%,nt,nt,nt
CC1=C(C#N)C(c2cccnc2)C2=C(CC(c3ccc(Cl)cc3)CC2=O)N1 (stereo not given),-1%,7.3µM*,-15%,i,i,3%
Cc1nn(Cc2ccccc2)c(Cl)c1/C=N/NC(=O)CNc1cccc(C(F)(F)F)c1,-17%,-3%,?,i,9.2µM*,?
COc1ccc(OC)c(-c2nnc3n2N=C(c2c(OC)cccc2OC)CS3)c1,-2%,nt,4%,nt,nt,nt
COc1ccc(/C=N/Nc2nc(-c3ccc(Cl)cc3)cc(C(F)(F)F)n2)cc1OC,?,-4%,?,i,7.3µM*,26%
CO[C@@H]1COC(=O)C/C=C\[C@@H](C)[C@H](OC)COC(=O)C/C=C\[C@H]1C,-13%[10 µM],nt,0%[10 µM],nt,nt,nt
Cc1ccc(N(C)C(=O)Cn2cc(S(=O)(=O)N3CCCC3)c(S(=O)(=O)N3CCCC3)c2)cc1,nt,nt,nt,i,i,nt
O=[N+]([O-])c1ccc(O)c(N=Cc2sc3ccccc3c2O)c1,?,?,?,16µM*,4.1µM*,-33%
O=C(CSC(=S)N1CCCC1)c1ccccc1,10µM*,6%,?,i,i,-37%
CCc1ccc(C2c3c(oc4ccc(F)cc4c3=O)C(=O)N2CCc2ccc(OC)cc2)cc1 (stereo not given),nt,nt,nt,i,i,nt
CCCC(C(=O)NC1=NCCS1)c1ccccc1 (stereo not given),11µM*,5%,?,i,i,?

# High-throughput results from PubChem.
